KCNQ2 block – KCNQ2 (rat) channel inhibition; O88943; CHO-K1 KCNQ2, FluxOR thallium flux, 20 min; active compounds read low; B-score at 10 µM; hit rate 1.1% among 310,000; AID 2156;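 active means fluorescence ratio B-score at most minus 3 library SDs, with starting brightness B-score within 2 library SDs, cut at about -5.5 in these data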
KCNQ2 pot – KCNQ2 (rat) channel potentiation; O88943; CHO-K1 KCNQ2, FluxOR thallium flux fluorescence; active compounds read high; B-score at 10 µM; hit rate 0.54% among 310,000; AID 2239;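 active means fluorescence ratio B-score at least 3 SD of library B-scores, with initial fluorescence B-score within 3 of them, cut at about 5.3 in these data; same plate scores as AID 2156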;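 further: B-score of peak minus minimum over baseline fluorescence ratio after K+ and Tl+ stimulus; positive B-score means potentiation of KCNQ2 with more thallium influx and brighter signal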
KCNQ2 block conf – confirmation of rat KCNQ2 potassium channel inhibitors; KCNQ2-expressing cells, thallium flux, inhibition; active compounds read low; hit rate 57% among 1,000; shares compounds with KCNQ2 block; activity change, negative = inhibition, % at 10 µM
KCNQ1 spec – KCNQ2 inhibitor that also affects human KCNQ1 channel; hit rate 15% among 1,000; AID 493026; activity change, negative = inhibition, % at 10 µM; shares compounds with KCNQ2 block; KCNQ1-expressing cells, FluxOR thallium flux fluorescence; active compounds read low;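 active means activity change at least 3 SD of negative controls below their mean in both duplicate wells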;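 further: CHO cells stably transfected with KCNQ1 and depolarized by potassium stimulus; peak minus minimum fluorescence over baseline after thallium addition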
CHO parental ctr – counter-screen for KCNQ2 inhibitors: effect in parental CHO cells; shares compounds with KCNQ2 block; thallium flux counter-screen; active compounds read low; hit rate 14% among 1,000; AID 493029; activity change, % at 10 µM
KCNQ2 patch conf – blocks rat KCNQ2 current in automated patch clamp | shares compounds with KCNQ2 block | KCNQ2-expressing cells | calls only at 10 µM | hit rate 49% among 550
Numbers stand for hits; - = inactive; . = no result shown; + = active, no number. The list is not random: actives were taken first. Their share in the collection is about 1.6%. Unless noted, how the calls were made is not given here.

SMILES	KCNQ2 block	KCNQ2 pot	KCNQ2 block conf	KCNQ1 spec	CHO parental ctr	others
COC(=O)c1ccc(NC(=O)CSC2=Nc3ccccc3C3CC=NN23)cc1 (configuration not stated)	-	.	.	.	.
Cc1ccsc1/C=N/NC(=O)Cc1ccc(Cl)cc1	-	.	.	.	.
Cc1cc(C)cc(NC(=O)C2CC3CCC2C3)c1 (configuration not stated)	-	-	.	.	.
COC(=O)COc1ccc(-n2cnnn2)cc1	-	-	.	.	.
Cc1cc(NC(=O)c2cc(-c3cccc(OCC(C)C)c3)nc3ccccc23)no1	-11	-	-20%	-	-	KCNQ2 patch conf=-
CCn1cc(S(=O)(=O)Nc2ccc(Cl)cc2F)cn1	-	-	.	.	.
O=C(c1ccco1)N(CCC(c1ccccc1)c1ccco1)Cc1ccccc1 (configuration not stated)	-7.7	-	-26%	-	-	KCNQ2 patch conf=+
COc1ccc(Nc2ccccc2NC(=O)c2ccccc2Br)cc1	-9.6	-	-22%	-	-	KCNQ2 patch conf=+
Cc1ccc(NC(=O)N2N=C(c3ccc(F)cc3)CC2c2ccc(F)cc2)cc1 (configuration not stated)	-7.9	-	-	-	-
COc1cc(/C=C2\SC(=Nc3ccccc3)N(CCc3c[nH]c4ccccc34)C2=O)ccc1OC(C)C(=O)O (configuration not stated)	-	.	.	.	.
O=C(Nc1ccccc1N1CCCCC1)c1ncoc1-c1ccc(F)cc1	-7.1	-	-	-	-
CC1(C)CC(=O)N(c2cc(Cl)cc(Cl)c2)C(=O)C1	-	.	.	.	.
Cc1ccnc(NC(=O)CCC(=O)N(CC(=O)NC2CCCCC2)C2CCCC2)c1	-	-	.	.	.
Cc1ccc(N2C(=O)N(CC(=O)Nc3ccccc3C)C(=O)C2C)cc1 (configuration not stated)	-	.	.	.	.
COc1ccc(CNC(=O)CN(C)S(=O)(=O)c2ccc(Cl)cc2)cc1	-	.	.	.	.
COc1ccccc1Nc1nc(-c2cccc([N+](=O)[O-])c2)cs1	-	-	.	.	.
CCCCN(C(=O)c1ccc(NC(=O)C(C)C)cc1)c1ccccc1	-	.	.	.	.
CCC(CC)N1CCN(S(=O)(=O)c2ccc(OC)cc2)CC1	-	-	.	.	.
CCCCS(=O)(=O)/C=C\C1C2C=CC(C2)C1S(=O)(=O)CCCC (configuration not stated)	-	.	.	.	.
Cn1c(C(=O)OCC(=O)NCc2ccc(F)cc2)cc2occc21	-	.	.	.	.
CCN1C(C(=O)c2ccccc2)=C(Nc2ccccc2C)c2ccccc2S1(=O)=O	-6.9	-	-34%	-27%	-	KCNQ2 patch conf=-
COc1cc(OC)cc(C(=O)Nn2cc(C(=O)Nc3c(F)cccc3F)c3ccccc3c2=O)c1	-6.9	-	-	-	-
COCCNC(=O)c1ccccc1NC(=O)c1ccc(Cl)c(S(=O)(=O)Nc2ccc(C)cc2C)c1	-	.	.	.	.
Cc1ccc(-n2nnnc2SCC(=O)NC2CCCc3ccccc32)cc1 (configuration not stated)	-	.	.	.	.
C/C(=N\NC(=O)c1c[nH]c2ccccc12)c1ccccn1	-	.	.	.	.
SMILES	KCNQ2 block	KCNQ2 pot	KCNQ2 block conf	KCNQ1 spec	CHO parental ctr	others
COc1ccc([N+](=O)[O-])c(S(=O)(=O)c2ccccc2)n1	-7.5	-	-28%	-	-	KCNQ2 patch conf=+
Cc1nc2c(-c3ccccc3)c(C)nn2c(N)c1-c1ccccc1	-7.5	-	-34%	-	-	KCNQ2 patch conf=-
O=C(Nc1nccs1)c1ccc2ccccc2c1	-	-	.	.	.
Cc1cccc(NC(=O)CNC(=O)c2cccc(-n3cccc3)c2)c1C	-	-	.	.	.
Cc1c(NC(=S)NC(=O)c2ccc(Br)o2)c(=O)n(-c2ccccc2)n1C	-	.	.	.	.
CCOC(=O)N1CCc2c(sc3c2c(=O)n(Cc2ccccc2)c(=O)n3Cc2cccc(C)c2)C1	-8.6	-	-44%	-30%	-28%	KCNQ2 patch conf=-
Cc1nn(-c2cc(Cl)ccc2Cl)c(C)c1C(=O)O	-	-	.	.	.
Cc1ccc(S(=O)(=O)N(CC(=O)NCCC2=CCCCC2)Cc2ccccc2)cc1	-10.8	-	-30.0%	-	-	KCNQ2 patch conf=-
O=C(Nc1nnc(-c2ccc3c(c2)CCCC3)o1)c1c(F)cccc1F	-	.	.	.	.
C=CCn1c(=O)c(C(=O)Nc2ccc(C)cc2)c(O)c2ccccc21	-	.	.	.	.
Cc1nn(C)cc1S(=O)(=O)N1CCN(c2ccccc2)CC1	-	.	.	.	.
CC(C)(C)N1CC(c2nc3ccccc3n2Cc2ccc(Cl)cc2)CC1=O (configuration not stated)	-7.1	-	-27%	-	-	KCNQ2 patch conf=+
Cc1ccc(C(c2nnnn2CCc2ccccc2)N2CCSCC2)cc1 (configuration not stated)	-	-	.	.	.

Screening results deposited in PubChem BioAssay by Johns Hopkins Ion Channel Center.
